Experimental data as given in PubChem BioAssay (EPA / NIEHS).
Some compounds were tested as several samples or in several runs, with calls that do not always agree. The source made the active and inactive calls. Rule for the calls: active = hit-call score of the fitted dose curve at least 0.9, where 1 is the maximum; inactive = score below 0.9.

Legend:
Conditions in all cases: primary human HUVEC with PBMC; actives raise or lower the signal
[1] = read-out: Monocyte Chemoattractant Protein-1 (MCP1), CCL2 (gene 6347); assay: BSK_LPS_MCP1: BioMAP Diversity Plus: LPS Assay for Monocyte Chemoattractant Protein-1 (MCP1) Biomarker Activity (AID 2283081);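 for AC50: secreted MCP-1 protein quantified by ELISA in culture supernatant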
Method in brief: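 Human umbilical vein endothelial cells co-cultured with PBMC, LPS-stimulated; secreted MCP-1 measured by ELISA 24 h after compound addition. Bidirectional curve fitting against DMSO baseline; SRB total-protein staining in parallel cultures for cytotoxicity.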

[2] = BSK_LPS_PGE2: BioMAP Diversity Plus: LPS Assay for Prostaglandin E2 (PGE2) Biomarker Activity (AID 2283082);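 for AC50: secreted prostaglandin E2 measured by ELISA in LPS-stimulated co-culture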
Method in brief: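 Endpoint derived from bidirectional curve fitting versus DMSO of ELISA-measured PGE2 in LPS-stimulated human primary vascular co-culture (HUVEC with PBMC) harvested at 24 h.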

[3] = read-out: Macrophage colony-stimulating factor (MCSF), CSF1 (gene 1435); assay: BSK_LPS_MCSF: BioMAP Diversity Plus: LPS Assay for Macrophage colony-stimulating factor (MCSF) Biomarker Activity (AID 2283083)
Method in brief: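 HUVEC–PBMC co-culture, M-CSF measured by ELISA 24 h after chemical dosing. Fitted in both directions relative to DMSO as negative control; overt cytotoxicity assessed by SRB total-protein staining in parallel cultures.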

[4] = read-out: Tissue Factor, F3 (gene 2152); assay: BSK_LPS_TissueFactor: BioMAP Diversity Plus: LPS Assay for Tissue Factor Biomarker Activity (AID 2283084)
Method in brief: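 Human umbilical vein endothelial cells co-cultured with PBMC were dosed with compound. Cell-surface CD142 was measured by ELISA 24 h later. Activity was fitted bidirectionally against DMSO, with SRB total-protein staining in parallel cultures for cytotoxicity.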

[5] = read-out: Tumor necrosis factor (Homo sapiens) (UniProt P01375); assay: BSK_LPS_TNFa: BioMAP Diversity Plus: LPS Assay for Tumour Necrosis Factor alpha (TNFa) Biomarker Activity (AID 2283085)
Method in brief: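 Primary human vascular co-culture of HUVEC and PBMC; TNFa ELISA 24 h after treatment, analysed as increase or decrease relative to DMSO control.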

[6] = read-out: Vascular cell adhesion molecule 1 (VCAM1), VCAM1 (gene 7412); assay: BSK_LPS_VCAM1: BioMAP Diversity Plus: LPS Assay for Vascular cell adhesion molecule 1 (VCAM1) Biomarker Activity (AID 2283086)
Method in brief: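 Primary human vascular co-culture (umbilical vein endothelium plus PBMC) stimulated with LPS received chemical; 24 h later VCAM-1 was read by ELISA. Overt cytotoxicity was assessed by sulforhodamine B staining of parallel cultures at the same time point.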

CD38, CD38 (gene 952) = assay: BSK_SAg_CD38: BioMAP Diversity Plus: SAg Assay for CD38 Biomarker Activity (AID 2283087)
Method in brief: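 Fluorescence ELISA of cell-surface CD38 served as the read-out, with either increase or decrease fitted against DMSO controls. Cells were a human umbilical vein endothelium plus PBMC co-culture under SEB/TSST-1 stimulation, measured 24 h after dosing.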

CD40, CD40 (gene 958) = assay: BSK_SAg_CD40: BioMAP Diversity Plus: SAg Assay for CD40 Biomarker Activity (AID 2283088)
Method in brief: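 HUVEC plus PBMC co-culture, superantigen-activated, with CD40 read by ELISA 24 h after dosing. Curves fitted in both directions against DMSO. Overt cytotoxicity checked by parallel SRB total-protein staining.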

CD69, CD69 (gene 969) = assay: BSK_SAg_CD69: BioMAP Diversity Plus: SAg Assay for CD69 Biomarker Activity (AID 2283089);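 for AC50: cell surface CD69 protein quantified by ELISA with fluorescence detection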
Method in brief: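 Values derive from bidirectional fitting relative to DMSO vehicle. Cells: umbilical vein endothelium plus peripheral blood mononuclear cells, treated 24 h before fluorescent ELISA for CD69.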

[7] = read-out: Monocyte Chemoattractant Protein-1 (MCP1), CCL2 (gene 6347); assay: BSK_SAg_MCP1: BioMAP Diversity Plus: SAg Assay for Monocyte Chemoattractant Protein-1 (MCP1) Biomarker Activity (AID 2283090)
Method in brief: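 MCP-1 levels in the endothelial–PBMC SAg co-culture were quantified by ELISA at 24 h post-dosing; both increases and decreases versus DMSO scored. Cytotoxicity monitored by SRB total protein in parallel cultures.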

Sequence of Tumor necrosis factor (Homo sapiens) (P01375 whole entry, looked up): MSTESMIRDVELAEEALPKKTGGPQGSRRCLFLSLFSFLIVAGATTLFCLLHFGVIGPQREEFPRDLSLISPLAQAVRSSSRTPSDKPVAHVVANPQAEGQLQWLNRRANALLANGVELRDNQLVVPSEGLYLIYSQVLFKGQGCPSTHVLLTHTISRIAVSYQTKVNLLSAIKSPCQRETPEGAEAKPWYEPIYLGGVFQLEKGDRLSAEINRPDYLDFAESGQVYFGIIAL

Structure (SMILES)	AC50 [1]	AC50 [2]	AC50 [3]	AC50 [4]	AC50 [5]	AC50 [6]	AC50 (CD38, CD38 (gene 952))	AC50 (CD40, CD40 (gene 958))	AC50 (CD69, CD69 (gene 969))	AC50 [7]	outcome [1]	outcome [2]	outcome [3]	outcome [4]	outcome [5]	outcome [6]	outcome (CD38, CD38 (gene 952))	outcome (CD40, CD40 (gene 958))	outcome (CD69, CD69 (gene 969))	outcome [7]
CC(=O)Nc1ccc(C(=O)CCl)cc1	5.89 µM (active)	1.17 µM (active)	5.36 µM (active)	5.39 µM (active)	4.58 µM (active)	4.35 µM (active)	3.84 µM (active)	4.69 µM (active)	5.33 µM (active)	10.6 µM (active)	–	–	–	–	–	–	–	–	–	–
C=CC(C)(O)CCC=C(C)C (stereo unspecified)	–	–	–	–	–	–	–	–	–	–	inactive	inactive	inactive	inactive	inactive	inactive	inactive	inactive	inactive	inactive
IC(I)I	–	–	–	–	–	–	–	–	–	–	inactive	inactive	inactive	inactive	inactive	inactive	inactive	inactive	inactive	inactive
C=C(C)C(=O)OCC(CC)(COC(=O)C(=C)C)COC(=O)C(=C)C	–	–	–	–	–	19.7 µM (active)	–	–	–	–	inactive	inactive	inactive	inactive	inactive	–	inactive	inactive	inactive	inactive
COc1ccc(OC)c(N=Nc2c(O)ccc3ccccc23)c1	8.02 µM (active)	–	20 µM (active)	20 µM (active)	20 µM (active)	20 µM (active)	20 µM (active)	3.97 µM (active)	–	–	–	inactive	–	–	–	–	–	–	inactive	inactive
CC=Cc1ccc(OCC)c(O)c1	–	0.44 µM (active)	–	–	–	–	–	–	–	–	inactive	–	inactive	inactive	inactive	inactive	inactive	inactive	inactive	inactive
O=CN1CCOCC1	–	–	–	–	–	–	–	–	–	–	inactive	inactive	inactive	inactive	inactive	inactive	inactive	inactive	inactive	inactive
CS(=O)(=O)OCCCCOS(C)(=O)=O	–	–	–	–	–	–	–	–	–	–	inactive	inactive	inactive	inactive	inactive	inactive	inactive	inactive	inactive	inactive
CC(C)(C)CC(C)(C)c1ccc(OCCOCC[N+](C)(C)Cc2ccccc2)cc1	7.38 µM (active)	–	7.03 µM (active)	9.04 µM (active)	8.89 µM (active)	9.18 µM (active)	5 µM (active)	5 µM (active)	3.28 µM (active)	5 µM (active)	–	inactive	–	–	–	–	–	–	–	–
O=C1OC[C@H](Cc2cccc(O)c2)[C@H]1Cc1cccc(O)c1	–	–	–	–	–	–	–	–	–	–	inactive	inactive	inactive	inactive	inactive	inactive	inactive	inactive	inactive	inactive
CC1(C)CCC[C@]2(C)[C@H]3CCO[C@]3(C)CC[C@@H]12	–	–	–	–	–	–	–	36.6 µM (active)	–	–	inactive	inactive	inactive	inactive	inactive	inactive	inactive	inactive	inactive	inactive
CCC(C)c1cc([N+](=O)[O-])cc([N+](=O)[O-])c1OC(=O)OC(C)C (stereo unspecified)	14.3 µM (active)	5.42 µM (active)	14 µM (active)	16.2 µM (active)	31.8 µM (active)	16.8 µM (active)	10.8 µM (active)	9.34 µM (active)	8.7 µM (active)	12.2 µM (active)	–	–	–	–	–	–	–	–	–	–
CC(CN=Cc1ccccc1O)N=Cc1ccccc1O (stereo unspecified)	–	–	–	–	–	–	–	–	–	–	inactive	inactive	inactive	inactive	inactive	inactive	inactive	inactive	inactive	inactive
CC(=O)c1c(C)c([N+](=O)[O-])c(C(C)(C)C)c([N+](=O)[O-])c1C	–	–	–	–	–	–	–	–	–	–	inactive	inactive	inactive	inactive	inactive	inactive	inactive	inactive	inactive	inactive
Clc1cc(Cl)c(-c2c(Cl)c(Cl)cc(Cl)c2Cl)cc1Cl	–	–	1.98 µM (active)	–	–	3.5 µM (active)	15.6 µM (active)	16.3 µM (active)	10 µM (active)	–	inactive	inactive	–	inactive	inactive	–	–	–	–	inactive
c1ccc2cc(Nc3ccc(Nc4ccc5ccccc5c4)cc3)ccc2c1	–	–	–	–	–	–	–	–	–	–	inactive	inactive	inactive	inactive	inactive	inactive	inactive	inactive	inactive	inactive
O=C1OC2(c3ccccc31)c1ccc(O)c(Br)c1Oc1c2ccc(O)c1Br	20 µM (active)	11.1 µM (active)	20 µM (active)	20 µM (active)	–	20 µM (active)	20 µM (active)	28.8 µM (active)	20 µM (active)	20 µM (active)	–	–	–	–	inactive	–	–	–	–	–
C1=CC2C3C=CC(C3)C2C1 (stereo unspecified)	–	–	–	–	–	–	–	–	–	–	inactive	inactive	inactive	inactive	inactive	inactive	inactive	inactive	inactive	inactive
C[C@@H]1CCN(C(=O)[C@H](CCCN=C(N)N)NS(=O)(=O)c2cccc3c2NC[C@H](C)C3)[C@@H](C(=O)O)C1	–	–	–	–	–	–	–	–	–	–	inactive	inactive	inactive	inactive	inactive	inactive	inactive	inactive	inactive	inactive
